Measured values reported in article PMC4336329 (PLoS ONE, 2015).
The campaign covered roughly 310,000 compounds. About 14,000 (4.5%) showed an effect of 50% or more. Effects have a minus sign here. Shown is part of a subset that was picked to be rich in strong results.

Target: human ether-à-go-go-related gene (hERG) potassium channel (human, UniProt Q12809)
Experiment: primary screen, population patch clamp on CHO cells stably expressing hERG; higher = less effect of the substance
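Further: peak tail current of the secondary pulse compared with the same well before compound.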

Sequence of human ether-à-go-go-related gene (hERG) potassium channel (Q12809 whole entry, looked up): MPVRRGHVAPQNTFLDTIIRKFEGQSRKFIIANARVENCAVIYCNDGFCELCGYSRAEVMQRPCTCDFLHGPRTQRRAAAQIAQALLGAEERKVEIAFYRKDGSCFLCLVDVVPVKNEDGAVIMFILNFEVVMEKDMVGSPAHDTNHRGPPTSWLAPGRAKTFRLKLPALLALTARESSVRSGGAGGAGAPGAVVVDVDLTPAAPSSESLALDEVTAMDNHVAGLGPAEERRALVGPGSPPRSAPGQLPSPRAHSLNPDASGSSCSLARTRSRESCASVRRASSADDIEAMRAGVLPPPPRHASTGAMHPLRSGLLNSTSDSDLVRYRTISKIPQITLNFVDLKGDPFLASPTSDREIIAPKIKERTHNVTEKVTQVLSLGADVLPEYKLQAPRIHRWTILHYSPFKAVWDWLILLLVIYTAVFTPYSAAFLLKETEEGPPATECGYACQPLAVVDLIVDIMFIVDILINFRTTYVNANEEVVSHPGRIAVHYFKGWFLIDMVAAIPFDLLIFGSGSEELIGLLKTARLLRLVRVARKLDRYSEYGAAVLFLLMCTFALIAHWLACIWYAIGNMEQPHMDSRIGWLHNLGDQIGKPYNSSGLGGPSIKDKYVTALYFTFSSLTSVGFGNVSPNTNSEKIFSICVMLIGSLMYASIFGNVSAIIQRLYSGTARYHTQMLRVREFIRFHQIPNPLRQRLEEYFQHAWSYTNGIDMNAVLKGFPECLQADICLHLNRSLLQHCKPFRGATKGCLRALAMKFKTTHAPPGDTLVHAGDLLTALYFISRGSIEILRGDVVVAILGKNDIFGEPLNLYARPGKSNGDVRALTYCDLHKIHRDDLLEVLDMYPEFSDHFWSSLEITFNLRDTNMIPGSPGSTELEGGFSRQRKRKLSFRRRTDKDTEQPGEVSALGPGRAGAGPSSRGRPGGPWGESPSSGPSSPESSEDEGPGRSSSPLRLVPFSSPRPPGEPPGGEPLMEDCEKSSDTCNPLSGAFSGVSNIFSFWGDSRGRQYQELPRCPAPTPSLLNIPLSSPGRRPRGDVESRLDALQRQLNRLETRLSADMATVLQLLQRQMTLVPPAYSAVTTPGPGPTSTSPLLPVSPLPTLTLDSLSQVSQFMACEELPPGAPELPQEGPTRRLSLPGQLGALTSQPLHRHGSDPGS

Row | Structure (SMILES) | hERG current change (%, negative = inhibition) at 10uM
1 | Cc1cccc(-n2ncc3c(NCCCn4ccnc4)ncnc32)c1 | -16.5%
2 | CS(=O)(=O)Nn1cnc2ccccc2c1=O | 10.7%
3 | CCCCc1cc(=O)oc2cc(OCC(=O)N3CCc4ccccc43)ccc12 | 6.81%
4 | CN(C)c1cc(N)c2c(n1)CCC2.O=C(O)c1cncc(O)c1 | -10.8%
5 | Cl.Oc1ccc(C2=CSC3=NCCN23)cc1O | -1.2%
6 | COc1ccc(COCC(O)CN2CCc3ccccc3C2)cc1OC.Cl (stereo not shown) | 1.52%
7 | Cc1ccccc1NC(=O)c1cccc(S(=O)(=O)N2CCOCC2)c1 | 31.9%
8 | Cc1cc(NC(=O)CCN2CCN(Cc3ccccc3)CC2)ccc1Br.Cl | -28%
9 | CCOC(=O)CC(C)(C)/C(C)=N/Nc1ccc([N+](=O)[O-])cc1[N+](=O)[O-] | -24.5%
10 | Cc1c(Cl)cccc1NC(=O)Nc1ccn(C)n1 | 5.52%
11 | O=C(CCN1C(=O)c2ccccc2C1=O)NCc1ccc(Cl)cc1 | -16.9%
12 | CCc1cc2cc(C)cc(C)c2nc1SCC(=O)N1CCN(C(=O)c2ccco2)CC1 | -16.2%
13 | COc1ccccc1CNS(=O)(=O)c1ccc(C)cc1 | 7.04%
14 | CC(=O)N1CCC2(CC1)C(C#N)=C(N)OC1=C2C(=O)CC(C)(C)C1 | 8.09%
15 | CN(C)CCCN(C(=O)c1ccc([N+](=O)[O-])o1)c1nc2cc3c(cc2s1)OCO3.Cl | -71.8%
16 | CCN(CC(=O)Nc1c(F)cccc1F)C(=O)CSc1nc2ccccc2o1 | -1.64%
17 | CCn1ccnc1CN(C)Cc1cn(-c2cc(C)ccc2C)nc1-c1ccccc1 | -51.7%
18 | CCOC(=O)c1cc2c(=O)n3ccccc3nc2n(CC2CCCO2)c1=NC(=O)/C=C/c1ccccc1 (stereo not shown) | -35.7%
19 | COc1ccc(-c2nc3n(n2)C(c2cccnc2)C(C(N)=O)=C(C)N3)cc1 (stereo not shown) | -17.3%
20 | CCC1CCCCN1C/C=C/c1ccccc1[N+](=O)[O-] (stereo not shown) | -60.2%
21 | O=C(c1cccc(-c2ccco2)c1)N1CCCC(N2CCN(c3ccc(F)cc3)CC2)C1 (stereo not shown) | -78.5%
22 | O=C(Nc1cc(C(F)(F)F)ccc1N1CCOCC1)c1ccco1 | 6.93%

Row | Structure (SMILES) | hERG current change (%, negative = inhibition) at 10uM
23 | Cc1ccc(-c2nn3c(C)nnc3c3ccccc23)cc1S(=O)(=O)NCc1ccccc1 | -29.5%
24 | CCNS(=O)(=O)c1ccc2nc(NC(=O)c3cccnc3)sc2c1 | -1.78%
25 | O=C(O)C1CCN(S(=O)(=O)c2ccc(Oc3ccccc3)cc2)CC1 | 17.8%
26 | COCCCNCC(O)COc1ccccc1F (stereo not shown) | 5.58%
27 | Cn1c(C(=O)NCCN2CCCCCC2)cc2c(=O)n(C)c3ccccc3c21 | -13.4%
28 | Cc1ncc(CN2CCCC(C(=O)c3ccc(C(C)(C)C)cc3)C2)s1 (stereo not shown) | -72.8%
29 | CCn1c(CCNC(=O)c2ccc(F)cc2)nc2ccccc21 | -33.9%
30 | O=C(CSc1ccc(-c2ccco2)nn1)Nc1ccc(F)cc1 | -68.5%
31 | COc1ccc(CNC(=O)C2(CC3CC(c4ccccc4)=NO3)CCN(C(=O)c3cccc(O)c3)CC2)cc1 (stereo not shown) | -68.2%
32 | O=C(Nc1ccc(Br)cc1)Nc1ccccc1Cl | 19.7%
33 | O=C(CN1CCN(S(=O)(=O)c2ccc(Cl)cc2)CC1)NCC1(N2CCOCC2)CCCCC1 | -39.3%
34 | CC1CN(C)C(C)CC1OC(=O)C(c1ccccc1)c1ccccc1 (stereo not shown) | -73.7%
35 | c1ccc(-c2cn(C[C@H]3CC[C@H](Cn4cc(-c5ccccn5)nn4)O3)nn2)nc1 | -9.3%
36 | COc1cc(N/C(N)=N/c2nc(C)cc(C)n2)cc(OC)c1 | -49.8%
37 | COc1ccc(C(=O)Nc2ccnn2C2CCN(CCC(C)c3ccc(C)o3)CC2)cc1 (stereo not shown) | -67%
38 | CC(=O)Nc1ccc(S(=O)(=O)NCCSCc2ccccc2Cl)cc1 | 2.92%
39 | CCCCc1noc2c1/C(=N\O)CC(c1ccccc1)C2 (stereo not shown) | 7.26%
40 | COc1ccc(C2/C(=C(\O)c3ccc4c(c3)OCCO4)C(=O)C(=O)N2CCCN(C)C)cc1 (stereo not shown) | 17%
41 | O=C(Oc1ccc(N2C(=O)C3C4CCC(C4)C3C2=O)cc1)c1ccco1 (stereo not shown) | 13.2%
42 | CC(=O)Nc1cc2c(cc1Br)OCCO2 | 21.5%
43 | Cc1cccc(Cn2c(C(C)O)nc3ccccc32)c1 (stereo not shown) | 5.37%
44 | COCC1CCCCN1C(=O)c1cccc(OC2CCN(S(C)(=O)=O)CC2)c1 (stereo not shown) | 14.7%

Row | Structure (SMILES) | hERG current change (%, negative = inhibition) at 10uM
45 | CCOc1cc2[nH]c(=S)n(CCC(=O)NCc3ccco3)c(=O)c2cc1OCC | 23.6%
46 | COc1ccc(-c2cc(C(=O)N3CCCC3)c3ccccc3n2)cc1 | -2.31%
47 | COCCn1c(SCC(=O)Nc2sc(C)c(C)c2C#N)nnc1-c1ccc(OC)cc1 | -52.1%
48 | Cc1ccc(CN2CCN(Cc3ccccc3-c3ccco3)CC2CCO)o1 (stereo not shown) | -22.3%
49 | O=C(NC1CCCN(Cc2ccc(Cl)cc2)C1)c1cnc2ccccn2c1=O (stereo not shown) | -21.8%
50 | CSc1cccc(NC(=S)N2CCC(c3ccccc3)C2)c1 (stereo not shown) | 7.54%
51 | O=c1cccccc1NCc1ccccc1 | -17.3%
52 | CCN1CCN(C(=O)C2CCN(c3nnc(C)c4c(C)n(-c5ccc(C)cc5)nc34)CC2)CC1 | 3.86%
53 | COC(=O)c1ccccc1NC(=O)C1CCCN(c2nnc(-n3cccc3)s2)C1 (stereo not shown) | -53%
54 | Cn1c2c(c(=O)n(C)c1=O)CN(Cc1ccco1)CN2 | 4.7%
55 | Cc1ccc(N(CC(=O)N2CCCCCC2)S(=O)(=O)c2ccccc2)cc1 | -25.3%
56 | O=C(/C=C/c1ccc([N+](=O)[O-])cc1)NCCSCc1ccco1 | -61.3%
57 | CCCn1c(NC(=O)c2cccc(C)c2C)nc2ccccc21 | -26.7%
58 | CCCc1ccc2oc(C(=O)N3CCN(C4CCS(=O)(=O)C4)CC3)c(C)c2c1 (stereo not shown) | -51.3%
59 | CCOC(=O)c1cnc2ccc(OC)cc2c1NCc1ccccc1 | -65.8%
60 | COc1ccc(/C=N/NC(=O)CSc2ccccn2)cc1OC | 2.42%
61 | O=c1c2ccccc2ncn1C1CCCCC1 | -19.4%
62 | COc1ccc(CCNCc2c(OC)ccc3ccccc23)cc1.O=C(O)C(=O)O | -44.9%
63 | Cc1cc(=O)n2nc(N3CCC(C(=O)NCCc4ccccc4)CC3)sc2n1 | -10.1%
64 | C=CCn1cc(C(=O)NCCCOC)c(=O)c2cc(S(=O)(=O)N3CCC(C)CC3)ccc21 | -32.9%
